Test results from a collection of fitness landscapes (doi:10.1126/science.1257360).
The full ranking holds about 140,000 sequences; the median of “enrichment ratio after two sorts for PhoP signalling” is about 0, and the highest 2% start at about 11. The sample holds the highest values, similar sequences and a random draw of the others, so the mix is not that of the screen.

B1: PhoQ; a variant is named by its letters at X, in order, P23837 (parent)
chain: MKKLLRLFFPLSLRVRFLLATAAVVLVLSLAYGMVALIGYSVSFDKTTFRLLRGESNLFYTLAKWENNKLHVELPENIDKQSPTMTLIYDENGQLLWAQRDVPWLMKMIQPDWLKSNGFHEIEADVNDTSLLLSGDHSIQQQLQEVREDDDDAEMTHSVAVNVYPATSRMPKLTIVVVDTIPVELKSSYMVWSWFIYVLSANLLLVIPLLWVAAWWSLRPIEALAKEVRELEEHNRELLNPATTRELTSLVRNLNRLLKSERERYDKYRTTLTDLTHSLKTPLXXLQXXLRSLRSEKMSVSDAEPVMLEQISRISQQIGYYLHRASMRGGTLLSRELHPVAPLLDNLTSALNKVYQRKGVNISLDISPEISFVGEQNDFVEVMGNVLDNACKYCLEFVEISARQTDEHLYIVVEDDGPGIPLSKREVIFDRGQRVDTLRPGQGVGLAVAREITEQYEGKIVAGESMLGGARMEVIFGRQHSAPKDE

Variants of: B1
Assay: enrichment ratio after two sorts for PhoP signalling (ratio (wild type AVST 3.29)); higher = more functional
Conditions: with PhoP (E. coli)

Variant | enrichment ratio
RGGT | ≤ 0.25
TCHA | ≤ 0.25
ESLN | ≤ 0.25
AYSD | ≤ 0.25
WYCA | ≤ 0.25
QFWH | ≤ 0.25
FYES | ≤ 0.25
YMRA | ≤ 0.25
QDSF | ≤ 0.25
ANLM | 13.3
WNLM | ≤ 0.25
AHLM | 12.1
SHGM | ≤ 0.25
SHLA | 3.56
AYLM | ≤ 0.25
SHLM | 19.3
YELF | 0.264
AILM | 5.76
YHLM | 0.877
YELM | 13.8
FTLM | 8.49
ATSH | 10.6
RYPH | ≤ 0.25
VVLY | ≤ 0.25
VSDV | ≤ 0.25

Variant | enrichment ratio
FWLQ | ≤ 0.25
ISFK | ≤ 0.25
HFQN | ≤ 0.25
SRTQ | ≤ 0.25
APLM | ≤ 0.25
IQLM | 3.4
HKLM | ≤ 0.25
KKLM | ≤ 0.25
AQLM | 19.4
NHLM | ≤ 0.25
THLM | 12.3
VHLM | ≤ 0.25
TKLM | 21.3
ADLM | 12.7
FDLM | ≤ 0.25
FHFT | ≤ 0.25
HCCR | ≤ 0.25
PGAV | ≤ 0.25
DVEF | ≤ 0.25
FMQW | ≤ 0.25
QFLI | ≤ 0.25
NSRM | ≤ 0.25
RLVV | ≤ 0.25
TTNN | 17.8
TWNN | 0.76

Variant | enrichment ratio
TNEN | ≤ 0.25
TNQN | 16.8
TNNN | 14.7
SPNN | ≤ 0.25
YTNN | ≤ 0.25
TNMN | ≤ 0.25
ITNN | ≤ 0.25
TVNN | 12.7
PVNN | ≤ 0.25
KCNN | ≤ 0.25
MDAD | ≤ 0.25
QRKY | ≤ 0.25
NDMN | ≤ 0.25
EKIL | ≤ 0.25
PHCG | ≤ 0.25
SNES | ≤ 0.25
IPVP | ≤ 0.25
FDNN | ≤ 0.25
LTNN | ≤ 0.25
MNQH | ≤ 0.25
TNQH | 15
TNKH | ≤ 0.25
TDNN | 33.6
ISMG | 1.17
WDMF | ≤ 0.25

Variant | enrichment ratio
KSIQ | ≤ 0.25
WNCS | ≤ 0.25
TCTI | 17.1
TCTH | 3.96
TCNK | ≤ 0.25
TCDW | ≤ 0.25
TCTE | ≤ 0.25
KCTI | ≤ 0.25
TCTK | 5.27
KCTA | ≤ 0.25
TCIC | ≤ 0.25
TCTS | 17.5
TCTC | 11.4
TCTA | 11.4
WMFM | ≤ 0.25
HQPT | ≤ 0.25
PYKQ | ≤ 0.25
WRPH | ≤ 0.25
LLYS | ≤ 0.25
VMRN | ≤ 0.25
AANR | ≤ 0.25
IGAM | ≤ 0.25
SVEG | ≤ 0.25
NHNM | ≤ 0.25
VWYA | ≤ 0.25

Variant | enrichment ratio
SFCD | ≤ 0.25
SSCI | 24.5
SLCV | 7.13
FSCQ | 7.11
SSCS | 9.51
SSQP | ≤ 0.25
SSCQ | 13.4
TSCG | 7.32
SSCE | 3.26
SSCG | 12.6
KSCG | 1.82
SPCV | ≤ 0.25
SSCV | 18.4
AHKE | ≤ 0.25
PMIW | ≤ 0.25
RAKS | ≤ 0.25
VANQ | ≤ 0.25
IINC | ≤ 0.25
VHNE | ≤ 0.25
SDFS | ≤ 0.25
PMPC | ≤ 0.25
KFDS | ≤ 0.25
YAQF | ≤ 0.25
EIRD | ≤ 0.25
SSNL | 3.91

Variant | enrichment ratio
SSCL | 18.7
SSWL | 10.6
WSRR | ≤ 0.25
ELIY | ≤ 0.25
KGHE | ≤ 0.25
VIMF | ≤ 0.25
FCHH | ≤ 0.25
CSTS | ≤ 0.25
YTTS | ≤ 0.25
TCHH | 26.2
KSHH | ≤ 0.25
CTTS | 16.8
LTTS | ≤ 0.25
YTHH | ≤ 0.25
TTHH | 11.8
TTTC | 5.52
KCHH | ≤ 0.25
TTTS | 14.1
SRLA | ≤ 0.25
NNFT | ≤ 0.25
PAYF | ≤ 0.25
PHQG | ≤ 0.25
LARQ | ≤ 0.25
VYWL | ≤ 0.25
HTSP | ≤ 0.25

Variant | enrichment ratio
QDNG | ≤ 0.25
PCTP | ≤ 0.25
KNRD | ≤ 0.25
PYIP | ≤ 0.25
SDAL | ≤ 0.25
TCES | ≤ 0.25
VDIK | ≤ 0.25
KVYK | ≤ 0.25
HCSM | ≤ 0.25
CLFG | ≤ 0.25
NIPT | ≤ 0.25
KSTK | ≤ 0.25
TTKH | ≤ 0.25
LTNH | ≤ 0.25
YTNH | ≤ 0.25
YTTH | ≤ 0.25
YTTK | ≤ 0.25
TTTK | 16.7
TTNH | 12.2
TTTH | 20.3
ENFF | ≤ 0.25
VSFD | 0.544
LAEF | ≤ 0.25
YEFI | ≤ 0.25
TRCW | ≤ 0.25

Variant | enrichment ratio
YFRG | ≤ 0.25
GFVM | ≤ 0.25
RLME | ≤ 0.25
QHMY | ≤ 0.25
NECM | 28.2
DMCM | ≤ 0.25
YWCM | ≤ 0.25
FNCM | 5.18
LECM | 17.2
LECK | 1.26
MECM | 36.6
FECM | 5
TECM | 31.3
TECK | 4.11
LNCM | ≤ 0.25
MACM | ≤ 0.25
QCSI | ≤ 0.25
QACK | ≤ 0.25
GTRW | ≤ 0.25
TLVA | ≤ 0.25
